# Data published in PubChem BioAssay AID651706 (NMMLSC, 2012).
# Out of some 2,300 compounds screened, about 55 (2%) were called active.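 How the source made its calls: active means share of green or green-and-red cells above 9 and 9% in run 1 or 4 and 3% in run 2; inactive means the rest, inconclusive results apart.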 A selection follows.
# Assay: differentiation of ER-HoxA9 arrested myeloid cells – cell-based, GFP/Mac1 flow cytometry, cherry pick 01, confirmation (AID 651706);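 on differentiation response: plate controls were double positive share in DMSO wells for no effect and share in positive control wells for full effect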;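 on double positive cells: share of live cells carrying both lysozyme GFP and MAC1 staining after four days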
# Details: ER-HoxA9 myeloid progenitors, stronger effect = higher value; differentiation response: GFP/Mac1 double-positive flow; double positive cells: measured here: percent double positive cells
SMILES,differentiation response,double positive cells [%]
CN(C(=O)CSc1nnc(C2CC2)n1C)C1CCCc2ccccc21 (centres undefined),2.6% (inactive),2.05
Cc1ccc(Nc2cc(C)nc3c(C)ccc([N+](=O)[O-])c23)cc1,11.4% (inactive),0.55
C=CCNc1nnc(SCC(=O)N2CCCCC2)c2ccccc12,2.2% (inactive),1.55
Cc1ccc(C(=O)NC2CCCC(C)C2C)cc1S(=O)(=O)N1CCCCC1 (centres undefined),4.6% (inactive),3.95
COc1ccccc1NC(=O)c1cc(Cl)nnc1Cl,0% (inactive),0
CC(C)OC(=O)CN1C(=O)C(=O)c2ccccc21,2.4% (inactive),0.55
CC(C)CNC(=O)COC(=O)/C=C/c1ccccc1[N+](=O)[O-],1.45% (inactive),1.2
CSc1nnc(-c2ccncc2)n1CCCN1CCCC1=O,1.75% (inactive),1.15
Cc1ccc(-c2nc(C#N)c(NCCCn3ccnc3)o2)cc1,1.5% (inactive),1.1
Fc1cccc(Cl)c1CSc1ccc(-c2ccco2)nn1,1.2% (inactive),0.8
O=S(=O)(c1ccc(Br)cc1)c1nc(-c2ccccc2)oc1NCc1cccnc1,50.5% (inactive),50.2
COc1ccc(-c2ccc(OC(=O)NC3CCS(=O)(=O)C3)cc2)cc1 (centres undefined),2.2% (inactive),0.5
Cc1ccc2nc(-c3ccccn3)cc(C(=O)Nc3ccc4c(c3)OCO4)c2c1,1.4% (inactive),0.8
CC1(C)CC(=O)C2=C(C1)Nc1cc(C(=O)c3ccccc3)ccc1NC2c1ccccn1 (centres undefined),1.95% (inactive),1.65
Cc1cccc(OCC(O)CN2CCN(CCN3C(=O)c4cccc5cccc(c45)C3=O)CC2)c1C (centres undefined),0.25% (inactive),0
CC(=O)Nc1ccc(S(=O)(=O)Nc2ccc(N3CCOCC3)c(F)c2)cc1,1.45% (inactive),1
Cc1c(C(=O)OCC(=O)N(CCC#N)c2ccccc2)oc2c1ccc1ccccc12,0% (inactive),0
CCOC(=O)c1c(-c2ccccc2)oc2ccc(OCC(=O)NN)cc12,2.65% (inactive),0.85
O[C@H]1CN(Cc2cccs2)[C@@H](c2ccc(Cl)cc2)C[C@@H]1n1cc(C2CC2)nn1,1.4% (inactive),1.1
O=C(CN1CCN(C2CCCCC2)CC1)Nc1ccccc1N1CCCCC1,1.2% (inactive),0.65
Cc1nn(-c2cc(Cl)ccc2N)c(=O)c2ccccc12,1.3% (inactive),1
O=C(NCC1CCCCC1)NCC1CCCCC1,0.8% (inactive),0.5
